Data as given in the supplement of paper PMC11732987, “Enantioselective OTUD7B fragment discovery through chemoproteomics screening and high-throughput optimisation” (Communications Chemistry, 2025).

Legend:
Test in all cases: log2 ratio of Biotin-Ahx-Ub-VS probe labelling (fragment/DMSO); higher = less target engagement (more negative = stronger competition), active = hit call of the paper (q ≤ 0.05, log2 ratio ≤ -1)
Conditions in all cases: compound concentration: 200 uM; treatment time: 3 h
OTUD6B = target: T1, OTUD6B (UniProt Q8N6M0)
T1 sequence (whole entry): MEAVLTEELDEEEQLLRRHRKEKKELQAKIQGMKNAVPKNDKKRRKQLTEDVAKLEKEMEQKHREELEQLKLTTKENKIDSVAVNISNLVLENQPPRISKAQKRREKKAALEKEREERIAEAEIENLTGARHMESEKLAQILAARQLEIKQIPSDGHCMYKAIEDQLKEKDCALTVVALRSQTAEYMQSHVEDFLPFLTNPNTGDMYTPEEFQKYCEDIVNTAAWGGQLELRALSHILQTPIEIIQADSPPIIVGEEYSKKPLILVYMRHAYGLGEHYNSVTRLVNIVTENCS
Procedure, shortened: (§1)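 HEK293T lysate (495 µg per sample, in Tris/CHAPS/IGEPAL buffer with protease inhibitors) was exposed in triplicate for 3 h to fragment at 200 µM or to vehicle, then to Biotin-Ahx-Ub-VS at 0.5 µM final for 1 h. Labelled DUBs were enriched on NeutrAvidin, digested with LysC and trypsin, and analysed by diaPASEF LC-MS/MS. Spectronaut label-free quantities were normalised to the global median, and values are average log2 ratios of fragment over vehicle from an unpaired t-test. Only proteins with ≥2 unique peptides were used.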

OTUD7B = target: T2, OTUD7B (UniProt Q6GQQ9)
T2 sequence (whole entry): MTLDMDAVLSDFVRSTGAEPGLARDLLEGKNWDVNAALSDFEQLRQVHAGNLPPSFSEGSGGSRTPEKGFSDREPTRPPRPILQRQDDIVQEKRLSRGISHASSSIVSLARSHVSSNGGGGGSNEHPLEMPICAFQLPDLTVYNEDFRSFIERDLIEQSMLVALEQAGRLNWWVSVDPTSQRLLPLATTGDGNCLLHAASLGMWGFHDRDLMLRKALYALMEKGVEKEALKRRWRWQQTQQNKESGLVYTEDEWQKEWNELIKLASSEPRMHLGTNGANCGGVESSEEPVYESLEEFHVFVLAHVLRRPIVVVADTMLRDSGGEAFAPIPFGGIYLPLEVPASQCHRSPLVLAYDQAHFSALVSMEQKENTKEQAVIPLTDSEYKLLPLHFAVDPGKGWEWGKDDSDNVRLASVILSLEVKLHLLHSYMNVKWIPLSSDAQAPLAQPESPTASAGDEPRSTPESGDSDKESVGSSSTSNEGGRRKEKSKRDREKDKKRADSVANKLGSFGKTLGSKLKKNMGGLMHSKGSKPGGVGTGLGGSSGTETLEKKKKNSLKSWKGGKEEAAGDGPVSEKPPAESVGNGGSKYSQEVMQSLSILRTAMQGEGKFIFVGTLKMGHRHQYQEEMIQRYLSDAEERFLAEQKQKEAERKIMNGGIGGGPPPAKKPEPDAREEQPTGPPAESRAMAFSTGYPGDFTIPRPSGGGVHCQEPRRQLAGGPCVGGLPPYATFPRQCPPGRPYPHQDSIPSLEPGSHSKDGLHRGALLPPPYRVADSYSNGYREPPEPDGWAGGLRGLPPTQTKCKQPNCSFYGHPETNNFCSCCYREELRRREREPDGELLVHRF
Procedure, shortened: as §1

PRPF8 = PRPF8 (UniProt Q6P2Q9)
Procedure, shortened: as §1

PSMD7 = target: T3, PSMD7 (UniProt P51665)
T3 sequence (whole entry): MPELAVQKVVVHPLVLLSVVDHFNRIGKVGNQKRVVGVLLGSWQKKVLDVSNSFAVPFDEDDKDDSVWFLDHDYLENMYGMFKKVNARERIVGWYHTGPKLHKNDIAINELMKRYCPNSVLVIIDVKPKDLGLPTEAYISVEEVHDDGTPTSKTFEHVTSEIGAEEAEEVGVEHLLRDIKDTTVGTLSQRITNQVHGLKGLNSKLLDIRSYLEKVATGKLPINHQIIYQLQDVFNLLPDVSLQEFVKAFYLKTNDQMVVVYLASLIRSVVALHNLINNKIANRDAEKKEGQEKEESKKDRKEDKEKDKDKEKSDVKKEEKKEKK
Procedure, shortened: as §1

UCHL1 = UCHL1 (UniProt P09936)
Sequence of UCHL1 (P09936 whole entry, looked up): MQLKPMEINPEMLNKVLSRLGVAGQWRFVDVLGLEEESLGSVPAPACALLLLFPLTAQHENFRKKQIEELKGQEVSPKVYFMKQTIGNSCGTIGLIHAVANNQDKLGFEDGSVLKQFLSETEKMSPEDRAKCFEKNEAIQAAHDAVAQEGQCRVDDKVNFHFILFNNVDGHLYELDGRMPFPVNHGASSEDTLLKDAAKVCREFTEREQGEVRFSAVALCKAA
Procedure, shortened: as §1

UCHL3 = target: T4, UCHL3 (UniProt P15374)
T4 sequence (whole entry): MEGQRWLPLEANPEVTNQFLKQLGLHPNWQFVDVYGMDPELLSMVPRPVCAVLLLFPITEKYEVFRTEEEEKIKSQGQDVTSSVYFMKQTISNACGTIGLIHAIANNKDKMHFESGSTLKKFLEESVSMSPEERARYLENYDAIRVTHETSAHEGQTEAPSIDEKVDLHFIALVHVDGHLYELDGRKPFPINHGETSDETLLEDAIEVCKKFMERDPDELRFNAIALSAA
Procedure, shortened: as §1

UCHL5 = target: T5, UCHL5 (UniProt Q9Y5K5)
T5 sequence (whole entry): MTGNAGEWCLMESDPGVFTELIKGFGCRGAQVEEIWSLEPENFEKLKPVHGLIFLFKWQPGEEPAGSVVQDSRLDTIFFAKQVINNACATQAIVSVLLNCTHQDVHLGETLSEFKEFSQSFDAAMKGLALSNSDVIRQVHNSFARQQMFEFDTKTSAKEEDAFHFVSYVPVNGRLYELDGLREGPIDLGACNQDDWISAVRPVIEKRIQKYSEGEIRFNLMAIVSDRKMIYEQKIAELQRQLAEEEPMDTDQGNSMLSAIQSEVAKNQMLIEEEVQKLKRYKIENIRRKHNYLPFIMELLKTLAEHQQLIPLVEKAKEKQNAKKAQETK
Procedure, shortened: as §1

USP10 = USP10 (UniProt Q14694)
Sequence of USP10 (Q14694 whole entry): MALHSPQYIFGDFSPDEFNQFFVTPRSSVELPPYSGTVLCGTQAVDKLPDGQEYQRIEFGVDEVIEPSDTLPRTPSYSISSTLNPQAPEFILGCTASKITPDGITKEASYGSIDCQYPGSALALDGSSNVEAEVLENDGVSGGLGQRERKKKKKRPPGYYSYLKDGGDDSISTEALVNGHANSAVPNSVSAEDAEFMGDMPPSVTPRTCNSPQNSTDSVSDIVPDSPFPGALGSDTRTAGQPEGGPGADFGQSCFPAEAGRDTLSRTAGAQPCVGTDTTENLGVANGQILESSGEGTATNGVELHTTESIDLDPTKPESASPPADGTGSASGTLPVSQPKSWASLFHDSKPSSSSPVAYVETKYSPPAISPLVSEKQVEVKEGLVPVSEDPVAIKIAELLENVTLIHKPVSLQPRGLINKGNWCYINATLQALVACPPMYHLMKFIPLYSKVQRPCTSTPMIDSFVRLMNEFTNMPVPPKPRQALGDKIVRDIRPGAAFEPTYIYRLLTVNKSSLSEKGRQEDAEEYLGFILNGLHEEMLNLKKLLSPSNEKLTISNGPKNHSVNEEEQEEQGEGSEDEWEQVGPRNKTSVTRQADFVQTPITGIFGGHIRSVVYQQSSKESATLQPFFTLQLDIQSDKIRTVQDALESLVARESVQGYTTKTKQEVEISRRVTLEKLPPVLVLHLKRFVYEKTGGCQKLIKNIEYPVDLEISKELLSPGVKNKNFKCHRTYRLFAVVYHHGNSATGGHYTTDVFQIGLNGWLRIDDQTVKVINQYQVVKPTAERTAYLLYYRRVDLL
Procedure, shortened: as §1

USP15 = target: T6, USP15 (UniProt Q9Y4E8)
T6 sequence (whole entry): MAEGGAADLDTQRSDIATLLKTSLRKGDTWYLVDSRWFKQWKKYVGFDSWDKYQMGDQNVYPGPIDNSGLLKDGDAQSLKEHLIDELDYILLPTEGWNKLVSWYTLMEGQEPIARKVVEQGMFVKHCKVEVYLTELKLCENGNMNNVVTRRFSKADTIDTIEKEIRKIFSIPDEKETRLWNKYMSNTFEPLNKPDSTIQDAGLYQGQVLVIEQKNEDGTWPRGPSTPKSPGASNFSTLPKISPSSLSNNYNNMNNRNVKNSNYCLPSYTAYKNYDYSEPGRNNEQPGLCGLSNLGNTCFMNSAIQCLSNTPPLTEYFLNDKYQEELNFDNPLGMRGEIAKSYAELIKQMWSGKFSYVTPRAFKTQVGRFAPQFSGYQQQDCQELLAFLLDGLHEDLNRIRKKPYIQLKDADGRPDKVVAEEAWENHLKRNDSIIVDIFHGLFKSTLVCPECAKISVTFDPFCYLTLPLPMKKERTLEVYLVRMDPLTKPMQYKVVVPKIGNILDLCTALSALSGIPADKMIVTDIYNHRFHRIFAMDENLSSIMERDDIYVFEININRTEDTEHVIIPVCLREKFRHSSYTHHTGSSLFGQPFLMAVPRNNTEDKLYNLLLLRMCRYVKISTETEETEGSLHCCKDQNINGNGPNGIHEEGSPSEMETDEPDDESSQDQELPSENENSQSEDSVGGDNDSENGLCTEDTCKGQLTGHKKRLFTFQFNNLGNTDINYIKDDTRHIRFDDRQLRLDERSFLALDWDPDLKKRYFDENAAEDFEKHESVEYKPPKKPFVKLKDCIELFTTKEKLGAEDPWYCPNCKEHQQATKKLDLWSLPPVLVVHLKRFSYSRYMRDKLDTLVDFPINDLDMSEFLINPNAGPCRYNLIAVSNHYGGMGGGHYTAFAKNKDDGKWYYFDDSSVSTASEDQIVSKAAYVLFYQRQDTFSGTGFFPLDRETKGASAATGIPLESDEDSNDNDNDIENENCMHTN
Procedure, shortened: as §1

USP16 = USP16 (UniProt Q9Y5T5)
Sequence of USP16 (Q9Y5T5 whole entry, looked up): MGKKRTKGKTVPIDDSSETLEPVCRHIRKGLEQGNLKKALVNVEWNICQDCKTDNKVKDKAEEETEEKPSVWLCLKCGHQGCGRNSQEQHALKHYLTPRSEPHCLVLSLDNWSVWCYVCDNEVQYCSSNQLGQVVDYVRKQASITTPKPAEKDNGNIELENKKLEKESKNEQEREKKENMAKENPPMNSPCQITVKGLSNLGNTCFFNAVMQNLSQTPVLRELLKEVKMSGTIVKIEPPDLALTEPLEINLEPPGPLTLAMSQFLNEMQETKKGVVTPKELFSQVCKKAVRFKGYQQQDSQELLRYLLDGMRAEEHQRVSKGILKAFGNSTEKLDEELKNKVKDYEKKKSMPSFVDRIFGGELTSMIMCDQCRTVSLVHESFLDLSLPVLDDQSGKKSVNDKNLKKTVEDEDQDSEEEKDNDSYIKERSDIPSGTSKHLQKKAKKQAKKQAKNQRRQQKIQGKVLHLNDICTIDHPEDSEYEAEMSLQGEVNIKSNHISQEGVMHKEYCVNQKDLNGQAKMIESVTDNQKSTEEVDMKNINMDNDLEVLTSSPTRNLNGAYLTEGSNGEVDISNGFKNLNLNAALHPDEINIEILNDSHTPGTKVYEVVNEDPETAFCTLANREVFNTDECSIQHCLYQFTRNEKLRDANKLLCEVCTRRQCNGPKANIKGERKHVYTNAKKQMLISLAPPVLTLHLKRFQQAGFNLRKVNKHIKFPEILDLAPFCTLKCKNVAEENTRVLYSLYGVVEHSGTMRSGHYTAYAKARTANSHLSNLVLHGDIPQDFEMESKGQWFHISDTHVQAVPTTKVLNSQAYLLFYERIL
Procedure, shortened: as §1

Measured: log2 ratio of Biotin-Ahx-Ub-VS probe labelling

O=C(CCl)Nc1cc2c(cc1Cl)OCCO2
inactive: OTUD6B -0.0652 | OTUD7B -0.567 | PRPF8 0.0189 | PSMD7 -0.149 | UCHL3 0.196 | UCHL5 -0.407 | USP10 -0.000247 | USP15 -0.202 | USP16 0.406
active: UCHL1 -1.2
